The values that follow come from PubChem BioAssay (EPA / NIEHS).

SMILES strings stand for the structures. A structure can be active in one record and inactive in another. Active and inactive are the calls of the source. How the source made its calls: active means hit-call score of the fitted dose curve at least 0.9, where 1 is the maximum; inactive means score below 0.9.

Assay [1] can be described thus: BSK_KF3CT_SRB: Viability Assessment in the BioMAP Diversity Plus: KF3CT Assay (AID 2283069).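 Further: total protein by sulforhodamine B staining as a cytotoxicity measure; read 24 h after compound addition; fitted for both signal gain and loss against DMSO baseline.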 Conditions: primary human keratinocytes with fibroblasts. Summed up:
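Human keratinocyte and foreskin fibroblast co-culture exposed to chemical for 24 h. Total protein measured in parallel cultures by 0.1% sulforhodamine B staining after 10% TCA fixation, read at 560 nm; bidirectional fit relative to DMSO.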

Read-out in assay [2]: Interleukin-1 alpha (IL1a), IL1A (gene 3552)
Nature of the assay: BSK_KF3CT_IL1a: BioMAP Diversity Plus: KF3CT Assay for Interleukin-1 alpha (IL1a) Biomarker Activity (AID 2283070). The following applies: primary human keratinocytes with fibroblasts; actives raise or lower the signal. In a few lines:
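Primary human keratinocyte plus foreskin fibroblast co-culture, dosed and measured at 24 h in 96-well plates. IL-1a level quantified by ELISA; bidirectional fit relative to DMSO.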

Read-out in assay [3]: TIMP metallopeptidase inhibitor 2 (TIMP2), TIMP2 (gene 7077)
As to the kind of experiment: BSK_KF3CT_TIMP2: BioMAP Diversity Plus: KF3CT Assay for TIMP metallopeptidase inhibitor 2 (TIMP2) Biomarker Activity (AID 2283071). The following applies: primary human keratinocytes with fibroblasts; actives raise or lower the signal. Summed up:
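Co-culture of human primary keratinocytes and foreskin fibroblasts, measured 24 h after chemical dosing. TIMP-2 quantified by ELISA and fitted in both directions relative to DMSO. Cytotoxicity checked in parallel cultures by SRB total-protein staining.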

Read-out in assay [4]: Transforming growth factor beta 1 (TGFb1), TGFB1 (gene 7040)
Nature of the assay: BSK_KF3CT_TGFb1: BioMAP Diversity Plus: KF3CT Assay for Transforming growth factor beta 1 (TGFb1) Biomarker Activity (AID 2283072). The following applies: primary human keratinocytes with fibroblasts; actives raise or lower the signal. In a few lines: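 Human keratinocyte/foreskin fibroblast co-culture; TGF-b1 measured by ELISA 24 h after dosing, fitted bidirectionally versus DMSO. Cytotoxicity checked in parallel cultures by total protein (SRB staining, 560 nm).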

Read-out in assay [5]: C-C motif chemokine 2 (Homo sapiens) (UniProt P13500)
Nature of the assay: BSK_KF3CT_MCP1: BioMAP Diversity Plus: KF3CT Assay for Monocyte Chemoattractant Protein 1 (MCP1/CCL2) Biomarker Activity (AID 2283073). The following applies: primary human keratinocytes with fibroblasts; actives raise or lower the signal. In a few lines: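 ELISA readout of MCP-1 after 24 h chemical dosing of a human skin primary co-culture of keratinocytes and foreskin fibroblasts. Activity was fitted in both directions against DMSO.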

Read-out in assay [6]: Matrix Metallopeptidase 9 (MMP9), MMP9 (gene 4318)
As to the kind of experiment: BSK_KF3CT_MMP9: BioMAP Diversity Plus: KF3CT Assay for Matrix Metallopeptidase 9 (MMP9) Biomarker Activity (AID 2283074).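 On AC50: MMP9 protein level quantified by ELISA in the co-culture.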 The following applies: primary human keratinocytes with fibroblasts; actives raise or lower the signal. Summed up:
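Human keratinocyte and foreskin fibroblast co-culture exposed to chemicals for 24 h; MMP9 biomarker measured by ELISA, bidirectional fitting relative to DMSO; cytotoxicity tracked by SRB total protein staining in parallel cultures.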

Read-out in assay [7]: urokinase plasminogen activator (uPA), PLAU (gene 5328)
As to the kind of experiment: BSK_KF3CT_uPA: BioMAP Diversity Plus: KF3CT Assay for urokinase plasminogen activator (uPA) Biomarker Activity (AID 2283075). Conditions: primary human keratinocytes with fibroblasts; actives raise or lower the signal. In a few lines: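 Primary human keratinocyte/foreskin fibroblast co-culture exposed to chemical; uPA measured by ELISA at 24 h. Bidirectional fit versus DMSO, with parallel SRB total-protein staining for cytotoxicity.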

Read-out in the next assay: CD40, CD40 (gene 958)
Nature of the assay: BSK_LPS_CD40: BioMAP Diversity Plus: LPS Assay for CD40 Biomarker Activity (AID 2283076). Conditions: primary human HUVEC with PBMC; actives raise or lower the signal. In a few lines: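 Cells were dosed, incubated 24 h, then assayed for CD40 by ELISA. Gain or loss of signal was analysed relative to DMSO controls. The culture paired human umbilical vein endothelium with peripheral blood mononuclear cells.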

Read-out in assay [8]: E-selectin (Homo sapiens) (UniProt P16581)
As to the kind of experiment: BSK_LPS_Eselectin: BioMAP Diversity Plus: LPS Assay for Eselectin Biomarker Activity (AID 2283077). Conditions: primary human HUVEC with PBMC; actives raise or lower the signal. In a few lines:
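Primary human vascular co-culture (endothelium plus PBMC) was dosed with chemical, then E-selectin quantified by ELISA at 24 h. Endpoint values derive from bidirectional curve fitting relative to DMSO.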

Read-out in assay [9]: Interleukin-8 (IL8), CXCL8 (gene 3576)
As to the kind of experiment: BSK_LPS_IL8: BioMAP Diversity Plus: LPS Assay for Interleukin-8 (IL8) Biomarker Activity (AID 2283078). The following applies: primary human HUVEC with PBMC; actives raise or lower the signal. Summed up:
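Readout is IL-8 by ELISA, taken 24 h after compounds were added to LPS-stimulated endothelial/PBMC co-cultures. Both increases and decreases relative to DMSO control were scored through bidirectional fitting.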

Chain of E-selectin (Homo sapiens) (P16581 whole entry, looked up): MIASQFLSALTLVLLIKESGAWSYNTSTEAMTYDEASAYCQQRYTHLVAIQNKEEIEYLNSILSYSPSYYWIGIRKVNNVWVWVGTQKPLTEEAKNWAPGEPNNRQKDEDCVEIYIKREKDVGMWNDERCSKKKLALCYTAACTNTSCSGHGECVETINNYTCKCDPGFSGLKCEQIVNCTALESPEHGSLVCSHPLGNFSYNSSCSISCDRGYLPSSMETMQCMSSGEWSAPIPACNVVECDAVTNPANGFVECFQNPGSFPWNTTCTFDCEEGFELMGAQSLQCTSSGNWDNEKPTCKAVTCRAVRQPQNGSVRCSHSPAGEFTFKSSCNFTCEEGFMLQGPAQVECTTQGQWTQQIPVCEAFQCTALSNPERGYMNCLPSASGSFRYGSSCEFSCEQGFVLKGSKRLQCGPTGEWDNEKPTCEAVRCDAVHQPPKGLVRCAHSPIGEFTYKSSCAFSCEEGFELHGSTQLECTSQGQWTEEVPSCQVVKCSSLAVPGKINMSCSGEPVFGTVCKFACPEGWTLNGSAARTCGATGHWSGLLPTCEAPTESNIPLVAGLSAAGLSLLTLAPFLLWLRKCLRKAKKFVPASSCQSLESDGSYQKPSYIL

As for `CCOc1cc(Oc2ccc(C(F)(F)F)cc2Cl)ccc1[N+](=O)[O-]`, the outcome in [1], in assay [3], in assay [4], in [5], in assay [6] and in [7] was inactive. Moreover, the outcome is “inactive” with CD40, CD40 (gene 958) and “inactive” in assay [8]. Moreover, the AC50 (usually the concentration at which the activity in the assay is half-maximal) in assay [2] is 6.07 µM (active); in [9] it was 11 µM (active).
With `CCCCOC(=O)c1ccccc1C(=O)OCCCC`, the outcome in assay [1], in assay [2], in assay [3], in [4], in [5] and in [6] was inactive. For the same compound, the outcome is “inactive” in assay [7]; “inactive” with CD40, CD40 (gene 958); “inactive” in assay [8]; “inactive” in assay [9]. Besides, the AC50 in [9] was 25.3 µM (active).
For `CS/C(C)=N/OC(=O)N(C)SN(C)C(=O)O/N=C(\C)SC`, the AC50 in [1] was 12.5 µM (active); in assay [2] it was 17.8 µM (active); in [3] it was 14.5 µM (active); in assay [4], 13.3 µM (active); in assay [5], 12.6 µM (active); in assay [6] it was 17.1 µM (active). Also, the AC50 in [7] is 16.9 µM (active); with CD40, CD40 (gene 958) it was 15.8 µM (active); in assay [8], 34.7 µM (active); in assay [9], 30.8 µM (active).
As for `CON(C)C(=O)Nc1ccc(Cl)c(Cl)c1`, the result in assay [1], in assay [2], in assay [3], in assay [4], in assay [5] and in assay [6] was inactive. Further, the outcome in [7] is “inactive”; with CD40, CD40 (gene 958) it was “inactive”; in assay [8], “inactive”; in assay [9], “inactive”.
Take `Cc1cc(Cl)ccc1OCC(=O)O`: the outcome in assay [1], in [2], in [3], in [4], in assay [5] and in assay [6] was inactive. The outcome in assay [7] was “inactive”; with CD40, CD40 (gene 958), “inactive”; in assay [8] it was “inactive”; in assay [9] it was “inactive”.
In the case of `O=C(O)COc1nc(Cl)c(Cl)cc1Cl`, the outcome in [1], in assay [2], in assay [3], in assay [4], in assay [5] and in [6] was inactive. The outcome in [7] was “inactive”; in the assay with CD40, CD40 (gene 958) it was “inactive”; in assay [8] it was “inactive”; in assay [9] it was “inactive”.
`CCNc1nc(Cl)nc(NCC)n1`: the outcome in assay [1], in assay [2], in assay [3], in assay [4], in assay [5] and in assay [6] was inactive. In addition, the outcome in [7] was “inactive”; with CD40, CD40 (gene 958), “inactive”; in assay [8], “inactive”; in assay [9], “inactive”.
For `CCCC1COC(Cn2cncn2)(c2ccc(Cl)cc2Cl)O1` (stereo unspecified), the result in [1], in assay [2], in assay [3], in assay [4], in assay [5] and in assay [6] was inactive. Also, the result in assay [7], in assay [8] and in assay [9] was inactive. For the same compound, the AC50 in the assay with CD40, CD40 (gene 958) is 20 µM (active).
As for `CCCCNC(=O)n1c(NC(=O)OC)nc2ccccc21`, the outcome in assay [1], in assay [3], in [4], in assay [5], in assay [6] and in assay [7] was inactive. The outcome is “inactive” with CD40, CD40 (gene 958); “inactive” in assay [8]; “inactive” in assay [9]. The half-maximal activity concentration (AC50) in assay [2] was 20 µM (active).
With `CC(C)C1(C)N=C(c2nc3ccccc3cc2C(=O)O)NC1=O` (stereo unspecified), the outcome in assay [1], in assay [2], in assay [3], in [4], in assay [5] and in assay [6] was inactive. Further, the outcome in assay [7] was “inactive”; with CD40, CD40 (gene 958) it was “inactive”; in assay [8], “inactive”; in assay [9] it was “inactive”.
For `COP(N)(=O)SC` (stereo unspecified), the result in assay [1], in [2], in assay [3], in assay [4], in assay [5] and in assay [6] was inactive. Besides, the outcome in assay [7] was “inactive”; in the assay with CD40, CD40 (gene 958), “inactive”; in assay [8] it was “inactive”; in assay [9], “inactive”.
`Fc1ccc(Oc2ccnc3cc(Cl)cc(Cl)c23)cc1`: the result in assay [1], in [2], in assay [3], in [4], in assay [5] and in assay [7] was inactive. Also, the half-maximal activity concentration (AC50) is 12.9 µM (active) in assay [6]; 22.8 µM (active) with CD40, CD40 (gene 958); 34.4 µM (active) in [8]; 28.8 µM (active) in assay [9].
Take `N#Cc1nn(-c2c(Cl)cc(C(F)(F)F)cc2Cl)c(N)c1S(=O)C(F)(F)F` (stereo unspecified): the result in assay [1], in assay [2], in [3], in assay [4], in [5] and in assay [6] was inactive. The result in assay [7] was inactive. The AC50 with CD40, CD40 (gene 958) was 14.9 µM (active); in assay [8], 36.8 µM (active); in assay [9], 23.4 µM (active).
`COP(=S)(OC)Oc1nc(Cl)c(Cl)cc1Cl`: the result in assay [1], in assay [2], in assay [3], in assay [4], in assay [5] and in assay [6] was inactive. The outcome is “inactive” in [7]; “inactive” with CD40, CD40 (gene 958); “inactive” in assay [9]. The AC50 in assay [8] is 32.5 µM (active).
